Test results published in the supplement of paper PMC11732987, “Enantioselective OTUD7B fragment discovery through chemoproteomics screening and high-throughput optimisation” (Communications Chemistry, 2025).

Tests used:
Experiment in all cases: log2 ratio of Biotin-Ahx-Ub-VS probe labelling (fragment/DMSO); higher = less target engagement (more negative = stronger competition), active = hit call of the paper (q ≤ 0.05, log2 ratio ≤ -1)
Details in all cases: compound concentration: 200 uM; treatment time: 3 h
USP42 = target: T1, USP42 (UniProt Q9H9J4)
T1 sequence (whole entry): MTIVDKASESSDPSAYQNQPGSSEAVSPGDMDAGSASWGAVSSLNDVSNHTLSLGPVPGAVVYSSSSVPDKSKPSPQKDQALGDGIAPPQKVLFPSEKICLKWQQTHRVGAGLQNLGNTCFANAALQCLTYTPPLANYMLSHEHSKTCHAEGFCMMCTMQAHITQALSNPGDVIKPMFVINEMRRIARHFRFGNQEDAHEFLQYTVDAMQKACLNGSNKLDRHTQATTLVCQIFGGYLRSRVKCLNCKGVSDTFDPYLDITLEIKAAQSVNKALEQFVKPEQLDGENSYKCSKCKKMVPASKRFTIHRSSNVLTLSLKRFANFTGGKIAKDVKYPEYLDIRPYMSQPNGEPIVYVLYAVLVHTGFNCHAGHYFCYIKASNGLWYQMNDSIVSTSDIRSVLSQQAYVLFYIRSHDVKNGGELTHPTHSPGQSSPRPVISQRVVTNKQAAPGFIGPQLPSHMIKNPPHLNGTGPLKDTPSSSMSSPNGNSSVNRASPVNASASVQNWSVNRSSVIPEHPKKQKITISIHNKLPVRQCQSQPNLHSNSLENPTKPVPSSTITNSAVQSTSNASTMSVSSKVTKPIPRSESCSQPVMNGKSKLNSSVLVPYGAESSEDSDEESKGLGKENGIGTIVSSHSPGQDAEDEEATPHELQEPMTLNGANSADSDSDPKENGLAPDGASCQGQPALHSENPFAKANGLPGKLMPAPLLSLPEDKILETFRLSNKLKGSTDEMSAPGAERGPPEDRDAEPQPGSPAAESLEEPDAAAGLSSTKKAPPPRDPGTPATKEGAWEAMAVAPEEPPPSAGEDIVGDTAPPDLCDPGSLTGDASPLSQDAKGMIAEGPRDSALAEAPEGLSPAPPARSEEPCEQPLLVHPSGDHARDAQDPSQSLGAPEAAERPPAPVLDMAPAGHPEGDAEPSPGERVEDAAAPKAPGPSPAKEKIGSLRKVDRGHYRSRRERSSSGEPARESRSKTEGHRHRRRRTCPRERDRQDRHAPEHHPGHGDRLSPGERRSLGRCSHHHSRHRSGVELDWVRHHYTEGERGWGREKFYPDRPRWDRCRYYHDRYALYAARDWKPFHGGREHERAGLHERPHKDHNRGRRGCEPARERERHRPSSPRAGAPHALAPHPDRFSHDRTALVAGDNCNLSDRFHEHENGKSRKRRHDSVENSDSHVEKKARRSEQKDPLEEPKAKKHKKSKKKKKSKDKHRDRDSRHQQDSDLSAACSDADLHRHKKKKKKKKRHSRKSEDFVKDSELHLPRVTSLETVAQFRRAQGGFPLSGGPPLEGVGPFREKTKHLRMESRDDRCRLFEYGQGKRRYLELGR
How it was run: (§1)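 HEK293T lysate (495 µg per sample, in Tris/CHAPS/IGEPAL buffer with protease inhibitors) was treated in triplicate with fragment at 200 µM or with DMSO for 3 h. It was then treated with Biotin-Ahx-Ub-VS (0.5 µM final) for 1 h. Labelled DUBs were NeutrAvidin-enriched, digested with LysC and trypsin, and run by diaPASEF LC-MS/MS. Spectronaut label-free quantities were global-median-normalised. Values are average log2 ratios fragment/DMSO by unpaired t-test, using proteins with ≥2 unique peptides.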

USP46 = USP46 (UniProt P62068)
Chain of USP46 (P62068 whole entry): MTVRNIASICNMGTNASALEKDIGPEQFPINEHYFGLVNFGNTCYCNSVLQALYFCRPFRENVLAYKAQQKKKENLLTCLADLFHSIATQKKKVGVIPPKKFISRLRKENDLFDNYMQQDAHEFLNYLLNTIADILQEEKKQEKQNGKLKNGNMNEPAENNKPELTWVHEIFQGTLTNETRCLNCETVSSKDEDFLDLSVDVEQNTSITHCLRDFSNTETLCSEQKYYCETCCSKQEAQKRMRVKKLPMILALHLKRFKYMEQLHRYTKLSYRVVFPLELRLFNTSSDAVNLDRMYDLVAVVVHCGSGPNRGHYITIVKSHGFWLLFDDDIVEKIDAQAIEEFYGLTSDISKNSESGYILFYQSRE
How it was run: as §1

USP47 = target: T2, USP47 (UniProt Q96K76)
T2 sequence (whole entry): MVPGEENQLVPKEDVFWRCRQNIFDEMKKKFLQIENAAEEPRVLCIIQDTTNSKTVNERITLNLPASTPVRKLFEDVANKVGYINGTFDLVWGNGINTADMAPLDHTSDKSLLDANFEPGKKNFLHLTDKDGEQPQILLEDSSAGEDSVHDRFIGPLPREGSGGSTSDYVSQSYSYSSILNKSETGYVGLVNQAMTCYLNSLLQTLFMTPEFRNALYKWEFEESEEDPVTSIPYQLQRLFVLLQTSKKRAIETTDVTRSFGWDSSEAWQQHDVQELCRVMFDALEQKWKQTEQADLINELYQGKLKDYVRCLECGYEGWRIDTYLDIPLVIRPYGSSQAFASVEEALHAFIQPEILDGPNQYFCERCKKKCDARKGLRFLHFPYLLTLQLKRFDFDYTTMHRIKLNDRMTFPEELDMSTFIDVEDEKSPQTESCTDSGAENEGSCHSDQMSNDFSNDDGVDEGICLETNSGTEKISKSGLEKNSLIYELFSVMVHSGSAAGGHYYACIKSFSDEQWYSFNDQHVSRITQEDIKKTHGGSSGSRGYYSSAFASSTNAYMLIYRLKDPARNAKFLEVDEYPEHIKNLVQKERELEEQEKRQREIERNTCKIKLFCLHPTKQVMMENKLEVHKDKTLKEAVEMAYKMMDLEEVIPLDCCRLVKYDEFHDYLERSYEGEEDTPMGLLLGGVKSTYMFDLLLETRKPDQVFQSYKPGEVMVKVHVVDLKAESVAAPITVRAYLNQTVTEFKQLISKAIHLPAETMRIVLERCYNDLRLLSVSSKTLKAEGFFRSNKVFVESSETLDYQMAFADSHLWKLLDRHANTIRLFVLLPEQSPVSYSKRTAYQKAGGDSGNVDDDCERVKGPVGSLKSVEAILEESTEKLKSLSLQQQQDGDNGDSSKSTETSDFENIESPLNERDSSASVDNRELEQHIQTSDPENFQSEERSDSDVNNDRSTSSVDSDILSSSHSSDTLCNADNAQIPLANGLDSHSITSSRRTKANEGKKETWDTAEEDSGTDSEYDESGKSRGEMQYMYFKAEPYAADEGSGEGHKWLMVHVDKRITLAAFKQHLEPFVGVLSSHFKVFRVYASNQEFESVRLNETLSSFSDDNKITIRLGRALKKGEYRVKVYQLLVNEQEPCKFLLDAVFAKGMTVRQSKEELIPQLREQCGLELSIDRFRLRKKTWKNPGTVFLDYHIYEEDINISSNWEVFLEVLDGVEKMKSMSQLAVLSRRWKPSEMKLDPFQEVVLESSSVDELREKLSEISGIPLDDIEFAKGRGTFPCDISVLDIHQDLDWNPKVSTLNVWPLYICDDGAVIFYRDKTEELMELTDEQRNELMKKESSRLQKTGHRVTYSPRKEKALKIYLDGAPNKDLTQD
How it was run: as §1

USP48 = target: T3, USP48 (UniProt Q86UV5)
T3 sequence (whole entry): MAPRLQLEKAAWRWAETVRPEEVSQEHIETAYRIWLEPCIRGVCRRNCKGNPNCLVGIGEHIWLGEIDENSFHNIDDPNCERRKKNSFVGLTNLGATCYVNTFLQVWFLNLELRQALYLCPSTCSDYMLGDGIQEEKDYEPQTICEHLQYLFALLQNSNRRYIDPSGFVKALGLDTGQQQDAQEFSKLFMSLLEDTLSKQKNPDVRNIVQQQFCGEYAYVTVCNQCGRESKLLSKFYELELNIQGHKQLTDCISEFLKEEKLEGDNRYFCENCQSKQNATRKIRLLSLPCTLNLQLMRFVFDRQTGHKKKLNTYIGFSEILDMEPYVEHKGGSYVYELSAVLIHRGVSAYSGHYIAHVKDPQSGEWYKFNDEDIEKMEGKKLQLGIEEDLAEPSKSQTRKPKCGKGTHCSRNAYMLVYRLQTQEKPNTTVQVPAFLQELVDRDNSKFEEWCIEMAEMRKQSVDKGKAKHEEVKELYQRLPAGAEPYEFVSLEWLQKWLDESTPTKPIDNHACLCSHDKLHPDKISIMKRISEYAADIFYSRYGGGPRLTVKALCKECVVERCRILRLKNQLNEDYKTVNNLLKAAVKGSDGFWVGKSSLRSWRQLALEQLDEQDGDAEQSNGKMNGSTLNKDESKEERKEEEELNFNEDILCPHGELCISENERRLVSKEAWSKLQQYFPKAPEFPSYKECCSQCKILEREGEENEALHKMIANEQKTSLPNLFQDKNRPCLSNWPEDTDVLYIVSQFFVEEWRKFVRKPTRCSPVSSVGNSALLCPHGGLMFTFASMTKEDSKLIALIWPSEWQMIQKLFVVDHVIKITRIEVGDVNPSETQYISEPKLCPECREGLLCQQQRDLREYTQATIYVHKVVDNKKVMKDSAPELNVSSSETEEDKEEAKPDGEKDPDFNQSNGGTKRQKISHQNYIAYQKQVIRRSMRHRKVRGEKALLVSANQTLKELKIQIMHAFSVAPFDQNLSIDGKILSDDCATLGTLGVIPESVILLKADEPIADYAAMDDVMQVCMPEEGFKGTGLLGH
How it was run: as §1

USP5 = target: T4, USP5 (UniProt P45974)
T4 sequence (whole entry): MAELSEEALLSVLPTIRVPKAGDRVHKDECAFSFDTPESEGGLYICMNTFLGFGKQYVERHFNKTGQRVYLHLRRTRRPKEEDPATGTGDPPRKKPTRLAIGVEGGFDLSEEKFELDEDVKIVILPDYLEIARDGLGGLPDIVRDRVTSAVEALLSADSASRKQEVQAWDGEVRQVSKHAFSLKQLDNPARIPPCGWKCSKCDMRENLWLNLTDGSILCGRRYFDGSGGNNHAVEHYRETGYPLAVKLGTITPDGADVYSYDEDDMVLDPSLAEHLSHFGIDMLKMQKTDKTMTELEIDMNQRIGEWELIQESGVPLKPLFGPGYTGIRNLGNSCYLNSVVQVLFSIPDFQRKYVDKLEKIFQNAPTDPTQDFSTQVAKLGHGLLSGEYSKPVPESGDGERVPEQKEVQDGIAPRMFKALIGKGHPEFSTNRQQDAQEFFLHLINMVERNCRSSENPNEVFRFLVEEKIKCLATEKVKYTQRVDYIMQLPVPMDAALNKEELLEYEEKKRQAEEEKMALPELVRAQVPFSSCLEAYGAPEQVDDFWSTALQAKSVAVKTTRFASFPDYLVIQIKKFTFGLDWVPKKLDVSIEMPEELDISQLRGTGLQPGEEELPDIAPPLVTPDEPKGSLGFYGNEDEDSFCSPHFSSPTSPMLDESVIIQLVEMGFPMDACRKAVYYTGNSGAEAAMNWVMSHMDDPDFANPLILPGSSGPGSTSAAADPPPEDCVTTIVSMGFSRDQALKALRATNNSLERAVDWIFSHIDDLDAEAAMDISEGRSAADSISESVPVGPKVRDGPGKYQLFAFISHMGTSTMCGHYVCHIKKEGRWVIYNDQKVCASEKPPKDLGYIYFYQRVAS
How it was run: as §1

USP54 = USP54 (UniProt Q70EL1)
Chain of USP54 (Q70EL1 whole entry): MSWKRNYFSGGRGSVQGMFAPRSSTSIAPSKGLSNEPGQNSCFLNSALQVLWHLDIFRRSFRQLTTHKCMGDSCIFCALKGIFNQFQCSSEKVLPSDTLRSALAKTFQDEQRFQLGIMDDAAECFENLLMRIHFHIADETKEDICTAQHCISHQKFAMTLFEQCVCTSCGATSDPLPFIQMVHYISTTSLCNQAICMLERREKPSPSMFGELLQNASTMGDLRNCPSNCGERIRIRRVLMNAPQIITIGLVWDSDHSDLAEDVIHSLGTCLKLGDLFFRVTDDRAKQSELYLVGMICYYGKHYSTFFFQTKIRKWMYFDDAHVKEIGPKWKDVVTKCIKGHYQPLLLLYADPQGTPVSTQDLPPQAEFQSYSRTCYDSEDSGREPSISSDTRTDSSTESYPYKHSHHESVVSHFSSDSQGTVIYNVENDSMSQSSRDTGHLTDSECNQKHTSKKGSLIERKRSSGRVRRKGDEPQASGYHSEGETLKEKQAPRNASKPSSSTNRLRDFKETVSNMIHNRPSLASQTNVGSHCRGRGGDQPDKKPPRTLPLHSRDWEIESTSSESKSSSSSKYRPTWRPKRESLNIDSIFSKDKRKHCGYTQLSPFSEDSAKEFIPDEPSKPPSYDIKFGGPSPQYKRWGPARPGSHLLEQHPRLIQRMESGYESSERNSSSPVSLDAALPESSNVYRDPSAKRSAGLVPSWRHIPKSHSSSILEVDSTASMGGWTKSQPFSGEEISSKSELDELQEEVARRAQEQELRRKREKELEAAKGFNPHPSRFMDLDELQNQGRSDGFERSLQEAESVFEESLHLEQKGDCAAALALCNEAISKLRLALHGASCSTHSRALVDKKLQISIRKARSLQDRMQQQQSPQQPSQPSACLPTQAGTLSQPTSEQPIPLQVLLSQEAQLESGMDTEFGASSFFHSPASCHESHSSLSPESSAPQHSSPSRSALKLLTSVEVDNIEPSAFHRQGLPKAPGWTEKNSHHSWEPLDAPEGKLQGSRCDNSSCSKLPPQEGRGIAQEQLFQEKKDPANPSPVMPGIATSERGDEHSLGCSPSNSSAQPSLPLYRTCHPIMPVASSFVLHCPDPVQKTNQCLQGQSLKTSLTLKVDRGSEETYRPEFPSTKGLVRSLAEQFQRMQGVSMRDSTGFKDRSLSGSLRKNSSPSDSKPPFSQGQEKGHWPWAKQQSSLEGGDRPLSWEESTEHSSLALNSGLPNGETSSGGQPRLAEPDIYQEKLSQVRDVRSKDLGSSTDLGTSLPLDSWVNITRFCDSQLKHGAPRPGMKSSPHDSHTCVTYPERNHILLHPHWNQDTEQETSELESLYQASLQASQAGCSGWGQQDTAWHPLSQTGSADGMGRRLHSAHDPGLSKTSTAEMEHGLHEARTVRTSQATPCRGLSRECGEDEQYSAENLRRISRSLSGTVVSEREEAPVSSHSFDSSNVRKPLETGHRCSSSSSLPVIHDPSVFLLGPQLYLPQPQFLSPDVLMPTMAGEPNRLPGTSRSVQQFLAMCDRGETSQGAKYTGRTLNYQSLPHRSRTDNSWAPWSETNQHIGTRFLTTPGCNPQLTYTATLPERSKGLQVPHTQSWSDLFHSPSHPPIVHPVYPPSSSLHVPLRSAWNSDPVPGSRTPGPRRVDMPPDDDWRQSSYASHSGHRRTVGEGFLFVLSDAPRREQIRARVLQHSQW
How it was run: as §1

USP7 = USP7 (UniProt Q93009)
How it was run: as §1

USP8 = target: T5, USP8 (UniProt P40818)
T5 sequence (whole entry): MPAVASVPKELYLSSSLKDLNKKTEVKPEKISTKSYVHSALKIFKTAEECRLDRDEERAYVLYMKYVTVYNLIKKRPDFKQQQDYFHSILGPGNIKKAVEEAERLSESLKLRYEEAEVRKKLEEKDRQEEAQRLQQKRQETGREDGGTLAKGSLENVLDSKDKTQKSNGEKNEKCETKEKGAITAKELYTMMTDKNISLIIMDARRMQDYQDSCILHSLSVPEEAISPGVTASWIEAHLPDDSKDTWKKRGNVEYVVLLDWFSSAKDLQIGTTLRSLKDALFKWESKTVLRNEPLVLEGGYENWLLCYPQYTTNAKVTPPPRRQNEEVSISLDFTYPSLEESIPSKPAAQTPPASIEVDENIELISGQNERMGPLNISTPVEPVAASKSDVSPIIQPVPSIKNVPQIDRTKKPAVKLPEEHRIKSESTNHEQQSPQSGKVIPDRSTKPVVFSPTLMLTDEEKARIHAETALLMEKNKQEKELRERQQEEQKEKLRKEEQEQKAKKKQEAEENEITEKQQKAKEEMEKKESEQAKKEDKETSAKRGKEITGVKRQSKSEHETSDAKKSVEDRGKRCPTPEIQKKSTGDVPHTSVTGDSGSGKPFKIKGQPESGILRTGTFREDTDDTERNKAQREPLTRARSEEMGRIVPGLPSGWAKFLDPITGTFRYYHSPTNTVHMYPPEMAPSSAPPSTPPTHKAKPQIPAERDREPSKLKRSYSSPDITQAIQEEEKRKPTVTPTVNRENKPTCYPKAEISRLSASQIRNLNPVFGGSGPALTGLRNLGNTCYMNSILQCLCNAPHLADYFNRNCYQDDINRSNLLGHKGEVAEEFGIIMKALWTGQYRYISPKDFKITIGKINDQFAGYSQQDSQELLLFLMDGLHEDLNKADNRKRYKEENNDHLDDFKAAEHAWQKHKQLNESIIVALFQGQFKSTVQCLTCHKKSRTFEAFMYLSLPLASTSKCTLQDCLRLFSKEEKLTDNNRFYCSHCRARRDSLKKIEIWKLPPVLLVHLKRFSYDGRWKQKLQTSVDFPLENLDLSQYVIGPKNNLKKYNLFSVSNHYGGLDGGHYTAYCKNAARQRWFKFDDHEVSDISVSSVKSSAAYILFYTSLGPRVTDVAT
How it was run: as §1

USP9X = USP9X (UniProt Q93008)
Chain of USP9X (Q93008 whole entry): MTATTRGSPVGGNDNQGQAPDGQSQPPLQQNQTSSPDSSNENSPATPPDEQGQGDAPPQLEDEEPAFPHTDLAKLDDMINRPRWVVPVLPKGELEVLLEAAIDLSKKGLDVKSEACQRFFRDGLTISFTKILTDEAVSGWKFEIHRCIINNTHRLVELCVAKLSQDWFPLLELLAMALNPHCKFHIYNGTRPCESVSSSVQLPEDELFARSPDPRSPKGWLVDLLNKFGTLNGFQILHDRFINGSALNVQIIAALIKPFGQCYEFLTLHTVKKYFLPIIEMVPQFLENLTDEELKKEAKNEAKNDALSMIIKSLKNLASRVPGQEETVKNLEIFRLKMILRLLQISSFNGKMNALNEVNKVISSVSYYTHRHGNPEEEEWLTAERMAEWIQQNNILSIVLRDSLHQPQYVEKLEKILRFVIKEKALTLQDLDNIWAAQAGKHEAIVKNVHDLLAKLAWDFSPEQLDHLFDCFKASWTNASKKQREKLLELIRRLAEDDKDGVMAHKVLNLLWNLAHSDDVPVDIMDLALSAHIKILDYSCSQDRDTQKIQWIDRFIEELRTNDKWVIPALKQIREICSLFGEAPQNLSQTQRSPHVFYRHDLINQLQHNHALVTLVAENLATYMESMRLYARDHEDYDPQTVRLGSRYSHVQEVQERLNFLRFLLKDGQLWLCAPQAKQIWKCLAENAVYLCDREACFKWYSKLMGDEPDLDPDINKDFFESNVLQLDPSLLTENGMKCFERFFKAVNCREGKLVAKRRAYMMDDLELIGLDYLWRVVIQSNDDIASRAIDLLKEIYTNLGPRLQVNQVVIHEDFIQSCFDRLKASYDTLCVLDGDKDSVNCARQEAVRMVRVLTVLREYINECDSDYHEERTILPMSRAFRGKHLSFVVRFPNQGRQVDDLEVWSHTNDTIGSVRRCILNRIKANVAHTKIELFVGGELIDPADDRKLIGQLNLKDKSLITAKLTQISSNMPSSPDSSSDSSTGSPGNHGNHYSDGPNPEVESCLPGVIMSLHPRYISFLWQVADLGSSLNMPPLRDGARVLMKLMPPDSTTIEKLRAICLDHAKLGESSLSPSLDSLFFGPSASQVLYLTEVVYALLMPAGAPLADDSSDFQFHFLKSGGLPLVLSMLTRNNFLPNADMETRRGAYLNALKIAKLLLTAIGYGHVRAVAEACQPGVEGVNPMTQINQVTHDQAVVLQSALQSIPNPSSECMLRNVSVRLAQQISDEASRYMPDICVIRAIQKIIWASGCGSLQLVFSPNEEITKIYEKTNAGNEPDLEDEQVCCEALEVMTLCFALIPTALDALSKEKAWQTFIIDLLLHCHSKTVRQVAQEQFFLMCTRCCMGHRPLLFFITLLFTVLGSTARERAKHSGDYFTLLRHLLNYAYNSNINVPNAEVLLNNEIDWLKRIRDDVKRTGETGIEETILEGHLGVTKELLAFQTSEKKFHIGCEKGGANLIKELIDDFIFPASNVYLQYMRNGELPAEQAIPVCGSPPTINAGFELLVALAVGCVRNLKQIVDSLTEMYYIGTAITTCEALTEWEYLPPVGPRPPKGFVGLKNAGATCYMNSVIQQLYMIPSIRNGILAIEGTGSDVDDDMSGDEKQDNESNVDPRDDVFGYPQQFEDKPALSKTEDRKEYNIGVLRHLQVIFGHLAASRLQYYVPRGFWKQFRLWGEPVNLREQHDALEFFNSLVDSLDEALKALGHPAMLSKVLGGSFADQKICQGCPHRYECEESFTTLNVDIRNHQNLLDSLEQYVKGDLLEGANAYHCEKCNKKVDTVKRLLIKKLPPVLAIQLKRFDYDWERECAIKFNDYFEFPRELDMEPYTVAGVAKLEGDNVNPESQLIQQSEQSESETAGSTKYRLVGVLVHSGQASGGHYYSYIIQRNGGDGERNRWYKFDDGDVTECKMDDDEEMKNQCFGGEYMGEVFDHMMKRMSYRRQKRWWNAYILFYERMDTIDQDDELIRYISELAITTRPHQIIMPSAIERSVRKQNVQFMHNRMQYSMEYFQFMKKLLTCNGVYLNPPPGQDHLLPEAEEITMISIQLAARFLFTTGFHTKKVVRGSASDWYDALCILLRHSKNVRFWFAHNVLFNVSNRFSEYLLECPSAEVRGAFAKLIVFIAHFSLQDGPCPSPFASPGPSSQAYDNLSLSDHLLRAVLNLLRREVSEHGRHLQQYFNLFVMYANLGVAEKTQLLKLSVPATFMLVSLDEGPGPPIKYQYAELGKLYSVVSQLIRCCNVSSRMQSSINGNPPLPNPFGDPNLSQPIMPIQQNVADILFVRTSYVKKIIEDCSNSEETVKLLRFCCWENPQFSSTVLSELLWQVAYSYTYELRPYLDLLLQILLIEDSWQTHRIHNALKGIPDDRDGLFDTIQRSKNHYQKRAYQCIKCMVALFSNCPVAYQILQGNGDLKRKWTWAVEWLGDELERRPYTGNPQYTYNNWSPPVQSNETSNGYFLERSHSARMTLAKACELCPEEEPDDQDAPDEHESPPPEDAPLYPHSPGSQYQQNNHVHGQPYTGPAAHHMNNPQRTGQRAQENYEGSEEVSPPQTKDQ
How it was run: as §1

UniProt O00487 = target: UniProt O00487
Chain of UniProt O00487 (O00487 whole entry): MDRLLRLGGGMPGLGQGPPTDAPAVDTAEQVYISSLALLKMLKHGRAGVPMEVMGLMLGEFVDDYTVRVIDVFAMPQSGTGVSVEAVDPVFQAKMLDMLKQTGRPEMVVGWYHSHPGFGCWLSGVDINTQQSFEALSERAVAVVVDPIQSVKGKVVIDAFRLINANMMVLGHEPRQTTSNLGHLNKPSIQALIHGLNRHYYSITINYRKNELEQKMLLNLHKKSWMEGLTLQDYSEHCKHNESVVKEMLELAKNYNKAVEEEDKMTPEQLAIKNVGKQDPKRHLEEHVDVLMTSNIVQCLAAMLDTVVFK
How it was run: as §1

Measured: log2 ratio of Biotin-Ahx-Ub-VS probe labelling

CN(CCc1ncc(Br)cn1)C(=O)CCl.Cl
inactive: USP42 0.325 | USP46 -0.136 | USP47 -0.331 | USP48 -0.46 | USP5 0.24 | USP54 0.619 | USP7 -0.266 | USP8 -0.602 | USP9X -0.319 | UniProt O00487 -0.0172
